Values joined by “and” are separate entries in the source; they are usually repeats but may differ in a detail not shown here. Equal entries are not always repeated. Results filed as inconclusive are left out. Where a call stands in place of a potency, no number is given. Active and inactive are the calls of the source. Unless noted, the call rests on the fitted dose curve; in most records, active means well fitted inhibition curve with a large enough effect; inconclusive means small, poorly fitted or top-dose-only effect; inactive means flat fitted curve, though single readings scatter.
How the values were obtained:
[1] = target: Luciferin 4-monooxygenase (Photinus pyralis) (UniProt P08659); experiment: Biochemical firefly luciferase enzyme assay for NPC (AID 624030);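 further: purified P. pyralis luciferase at 10 nM with luciferin and ATP substrate; series mostly up to about 59 µM; nearly all actives have a fitted effect of over 70% in size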
How it was run: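 Counter-screen for direct inhibition of the luciferase enzyme by approved-drug library compounds, run at 10 nM enzyme in 50 mM Tris acetate (final). Luminescence was read within 5 min of enzyme-buffer addition and normalized to PTC124 versus DMSO (0%).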

[2] = target: Voltage-gated inwardly rectifying potassium channel KCNH2 (Homo sapiens) (UniProt Q12809); experiment: qHTS Assay for Small Molecule Inhibitors of the Human hERG Channel Activity (AID 588834);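 further: lower thallium flux fluorescence means stronger hERG block; nearly all actives have a fitted effect of over 50% in size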; further: potency means the concentration at half of the fitted maximal effect
How it was run: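 hERG block measured as reduced thallium-dye (FluxOR) fluorescence after stimulation buffer addition, read over 2 min. Cells were hERG-BacMam-transduced U2OS exposed to compound ~10 min […]; concentration-response fitted with Hill equation for AC50.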

[3] = target: Vitamin D3 receptor (Homo sapiens) (UniProt P11473); experiment: qHTS assay for small molecule antagonists of vitamin D receptor signaling (AID 588541; calls by dose curve;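 further: receptor activated by calcitriol during compound treatment; series mostly up to about 77 µM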)
How it was run: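 VDR-UAS-bla HEK293T cells (2000/well, 2% charcoal-stripped FBS) were treated with titrated compounds plus 1-alpha,25-dihydroxyvitamin D3 (50 nM or 3 nM final) for 16 h at 37 C. CCF4 beta-lactamase fluorescence was read; Hill fits gave IC50.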

[4] = target: Vitamin D3 receptor (Homo sapiens) (UniProt P11473); experiment: qHTS assay for small molecule agonists of vitamin D receptor signaling (AID 588543; calls by dose curve)
How it was run: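 Agonist-mode beta-lactamase reporter: HEK293T VDR-UAS-bla cells in charcoal-stripped 2% FBS, compound series 16 h 37 C, CCF4 2 h RT. EC50 from Hill fit, scaled against DMSO and 50 nM calcitriol control.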

[5] = qHTS assay for small molecule agonists of retinoid X receptor alpha signaling (AID 588544; calls by dose curve); settings: HEK293T RXRa-UAS-bla, beta-lactamase reporter, 18 h; 530 nm emission
[6] = target: Retinoic acid receptor RXR-alpha (Homo sapiens) (UniProt P19793); experiment: as above
[7] = target: Thyroid hormone receptor beta (Homo sapiens) (UniProt P10828); experiment: qHTS assay for small molecule agonists of thyroid hormone receptor beta signaling (AID 588545; calls by dose curve)
How it was run: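 Cells (2500/well) were seeded, incubated 4 hrs at 37 C, dosed with a compound series, incubated 18 hrs, loaded with CCF4 dye for 2 hrs at RT, then read for fluorescence. Data were scaled between DMSO (0%) and 10 nM T3 (100%).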

[8] = qHTS assay for small molecule antagonists of retinoid X receptor alpha signaling (AID 588546; active means well fitted inhibition curve with a large enough effect in the signal ratio, with a control signal flat, not every such curve was filed as active; the % refers to the signal ratio;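 further: cells stimulated with 9-cis-retinoic acid as agonist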); settings: HEK293T RXRa-UAS-bla, beta-lactamase ratio, antagonist mode; measured here: W530 green channel, cytotoxicity proxy
How it was run: (§1)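 Beta-lactamase reporter inhibition, read as CCF4 fluorescence ratio (ex 405, em 460/530 nm) after 2 h at RT. HEK293T UAS-bla cells, 2500/well, were stimulated with 9-cis-RA at 500 or 100 nM final alongside test compound for 18 h at 37 C.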

[9] = target: Retinoic acid receptor RXR-alpha (Homo sapiens) (UniProt P19793); experiment: as above; settings: HEK293T RXRa-UAS-bla, beta-lactamase ratio, antagonist mode
How it was run: as §1

[10] = target: Thyroid hormone receptor beta (Homo sapiens) (UniProt P10828); experiment: qHTS assay for small molecule antagonists of thyroid hormone receptor beta signaling (AID 588547; active means well fitted inhibition curve with a large enough effect in the signal ratio, with a control signal flat, not every such curve was filed as active; the % refers to the signal ratio;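 further: cells stimulated with 0.4 nM T3 agonist during compound exposure; series mostly up to about 77 µM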); settings: TR-UAS-bla HEK293, beta-lactamase ratio, antagonist mode, 18 h
How it was run: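 TR-UAS-bla GripTite HEK293 cells in 2% charcoal/dextran FBS medium were preincubated 4 h at 37 C, given compound (0.59 nM to 92 uM) plus 0.4 nM T3 (final) for 18 h, then CCF4 for 2 h at RT; Hill fit gave IC50.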

Sequence of Luciferin 4-monooxygenase (Photinus pyralis) (P08659 whole entry, looked up): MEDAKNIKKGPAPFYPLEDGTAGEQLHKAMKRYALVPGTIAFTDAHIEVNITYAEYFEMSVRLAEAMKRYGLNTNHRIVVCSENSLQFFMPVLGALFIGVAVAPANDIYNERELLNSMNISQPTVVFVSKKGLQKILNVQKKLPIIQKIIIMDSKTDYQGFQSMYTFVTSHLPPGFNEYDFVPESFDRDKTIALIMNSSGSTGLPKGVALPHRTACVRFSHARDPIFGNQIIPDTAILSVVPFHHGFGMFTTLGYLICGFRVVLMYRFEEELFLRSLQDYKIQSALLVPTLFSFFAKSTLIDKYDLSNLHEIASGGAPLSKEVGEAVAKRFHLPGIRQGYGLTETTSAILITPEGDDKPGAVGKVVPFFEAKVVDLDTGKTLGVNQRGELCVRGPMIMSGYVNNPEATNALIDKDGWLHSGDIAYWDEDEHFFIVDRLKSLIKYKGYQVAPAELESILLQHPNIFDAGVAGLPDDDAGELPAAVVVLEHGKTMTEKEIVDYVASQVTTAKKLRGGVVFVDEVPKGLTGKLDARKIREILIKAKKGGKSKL
Sequence of Thyroid hormone receptor beta (Homo sapiens) (P10828 whole entry, looked up): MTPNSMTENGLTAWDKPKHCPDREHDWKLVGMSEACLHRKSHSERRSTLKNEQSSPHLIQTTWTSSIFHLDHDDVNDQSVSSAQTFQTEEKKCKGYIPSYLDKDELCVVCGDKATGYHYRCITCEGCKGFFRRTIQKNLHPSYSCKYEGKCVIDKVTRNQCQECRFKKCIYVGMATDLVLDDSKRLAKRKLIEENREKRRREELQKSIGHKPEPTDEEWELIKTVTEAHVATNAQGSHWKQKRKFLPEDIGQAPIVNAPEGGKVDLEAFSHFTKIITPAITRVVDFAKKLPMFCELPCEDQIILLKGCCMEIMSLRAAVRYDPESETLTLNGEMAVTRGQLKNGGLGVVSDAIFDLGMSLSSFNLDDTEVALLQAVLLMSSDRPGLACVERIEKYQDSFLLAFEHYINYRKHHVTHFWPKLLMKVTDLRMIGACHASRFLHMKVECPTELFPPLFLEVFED
Sequence of Retinoic acid receptor RXR-alpha (Homo sapiens) (P19793 whole entry, looked up): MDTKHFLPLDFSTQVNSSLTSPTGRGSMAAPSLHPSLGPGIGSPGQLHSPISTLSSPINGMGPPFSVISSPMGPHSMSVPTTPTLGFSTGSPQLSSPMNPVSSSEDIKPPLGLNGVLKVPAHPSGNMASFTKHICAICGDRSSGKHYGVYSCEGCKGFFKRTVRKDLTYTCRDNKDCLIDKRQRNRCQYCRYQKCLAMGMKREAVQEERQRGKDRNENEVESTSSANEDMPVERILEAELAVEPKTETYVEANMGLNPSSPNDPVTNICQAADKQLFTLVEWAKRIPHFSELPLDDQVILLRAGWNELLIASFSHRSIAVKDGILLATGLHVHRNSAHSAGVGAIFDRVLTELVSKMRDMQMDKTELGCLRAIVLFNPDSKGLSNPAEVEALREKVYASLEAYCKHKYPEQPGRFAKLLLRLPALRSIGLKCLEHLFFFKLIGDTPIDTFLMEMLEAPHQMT
Sequence of Voltage-gated inwardly rectifying potassium channel KCNH2 (Homo sapiens) (Q12809 whole entry, looked up): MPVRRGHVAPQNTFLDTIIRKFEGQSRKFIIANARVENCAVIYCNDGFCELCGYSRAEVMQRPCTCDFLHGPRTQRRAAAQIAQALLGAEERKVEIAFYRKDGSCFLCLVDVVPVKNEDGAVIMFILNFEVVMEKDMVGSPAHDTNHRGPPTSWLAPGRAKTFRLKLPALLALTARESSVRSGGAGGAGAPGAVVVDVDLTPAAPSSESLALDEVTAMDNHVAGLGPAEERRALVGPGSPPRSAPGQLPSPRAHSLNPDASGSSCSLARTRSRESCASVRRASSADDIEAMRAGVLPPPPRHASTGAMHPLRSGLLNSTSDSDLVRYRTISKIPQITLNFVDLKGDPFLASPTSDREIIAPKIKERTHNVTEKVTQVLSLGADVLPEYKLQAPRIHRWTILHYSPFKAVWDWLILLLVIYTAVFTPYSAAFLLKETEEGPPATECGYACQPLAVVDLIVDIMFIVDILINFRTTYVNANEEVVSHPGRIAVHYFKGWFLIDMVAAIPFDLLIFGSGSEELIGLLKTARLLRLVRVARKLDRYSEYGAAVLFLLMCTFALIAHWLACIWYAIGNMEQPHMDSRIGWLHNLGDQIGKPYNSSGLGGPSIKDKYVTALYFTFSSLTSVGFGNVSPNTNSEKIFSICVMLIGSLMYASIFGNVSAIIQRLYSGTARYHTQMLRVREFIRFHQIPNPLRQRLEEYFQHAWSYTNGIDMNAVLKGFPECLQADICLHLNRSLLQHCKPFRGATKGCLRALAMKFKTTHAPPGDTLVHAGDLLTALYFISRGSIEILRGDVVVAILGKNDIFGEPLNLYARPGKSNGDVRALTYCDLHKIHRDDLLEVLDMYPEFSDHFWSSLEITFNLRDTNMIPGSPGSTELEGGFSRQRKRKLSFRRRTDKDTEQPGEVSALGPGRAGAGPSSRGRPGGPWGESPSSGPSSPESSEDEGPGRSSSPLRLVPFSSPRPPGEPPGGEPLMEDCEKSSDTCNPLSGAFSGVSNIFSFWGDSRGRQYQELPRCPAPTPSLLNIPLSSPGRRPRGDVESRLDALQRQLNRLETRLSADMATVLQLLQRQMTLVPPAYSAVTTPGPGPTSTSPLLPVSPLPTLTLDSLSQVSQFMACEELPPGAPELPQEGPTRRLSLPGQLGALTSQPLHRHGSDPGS
Sequence of Vitamin D3 receptor (Homo sapiens) (P11473 whole entry, looked up): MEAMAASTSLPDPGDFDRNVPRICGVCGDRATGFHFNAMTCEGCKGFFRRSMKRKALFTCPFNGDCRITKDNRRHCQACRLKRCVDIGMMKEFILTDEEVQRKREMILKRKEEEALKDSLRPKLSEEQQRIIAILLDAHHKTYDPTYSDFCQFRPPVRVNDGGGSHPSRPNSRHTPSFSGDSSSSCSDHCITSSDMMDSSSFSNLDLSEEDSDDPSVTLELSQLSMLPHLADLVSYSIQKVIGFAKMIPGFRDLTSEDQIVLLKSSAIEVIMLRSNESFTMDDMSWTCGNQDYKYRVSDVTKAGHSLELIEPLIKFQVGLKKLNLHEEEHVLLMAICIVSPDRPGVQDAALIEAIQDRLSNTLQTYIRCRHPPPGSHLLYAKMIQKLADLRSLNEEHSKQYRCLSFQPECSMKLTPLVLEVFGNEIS

For O=C1CN2Cc3c(ccc(Cl)c3Cl)N=C2N1, the outcome [1] was “inactive”.
With COc1ccnc(CS(=O)c2nc3ccc(OC(F)F)cc3[nH]2)c1OC (stereo not given) the outcome [1] was “inactive”.
In the case of CCCCC(F)(F)[C@@]1(O)CC[C@H]2[C@H](CC(=O)[C@@H]2CCCCCCC(=O)O)O1, the outcome [1] was “inactive”.
For O=C(CCCN1CCN(c2ccc(F)cc2)CC1)NC1c2ccccc2CSc2ccccc21 (stereo not given), the outcome [1] was “inactive”.
In the case of CN1CC(=O)N2C(Cc3c([nH]c4ccccc34)[C@H]2c2ccc3c(c2)OCO3)C1=O (stereo not given in full), the Potency [2] was “inactive” and the outcome [1] was “inactive”.
For CC(C)(CO)[C@@H](O)C(=O)NCCC(=O)O, the outcome [1] was “inactive”.
In the case of CC[C@H](C)C(=O)O[C@H]1C[C@H](O)C=C2C=C[C@H](C)[C@H](CC[C@@H](O)C[C@@H](O)CC(=O)O)[C@H]21, the Potency [2] was “inactive”.
With CC[C@H]1OC(=O)[C@H](C)[C@@H](O[C@H]2C[C@@](C)(OC)[C@@H](O)[C@H](C)O2)[C@H](C)[C@@H](O[C@@H]2O[C@H](C)C[C@H](N(C)C)[C@H]2O)[C@](C)(O)C[C@H](C)C(=NOCOCCOC)[C@H](C)[C@@H](O)[C@]1(C)O the outcome [1] was “inactive”.
With O=C(O)c1nc(=O)[nH]c(=O)[nH]1 the Potency [2] was “inactive” and the outcome [1] was “inactive”.
With Cc1cc2nc3c(=O)[nH]c(=O)nc-3n(CC(O)C(O)C(O)CO)c2cc1C (stereo not given) the outcome [1] was “inactive”.
For CN(C)CCN(Cc1ccc(Cl)cc1)c1ccccn1, the outcome [1] was “inactive”.
In the case of N#Cc1c(N(CC(=O)O)CC(=O)O)sc(C(=O)O)c1CC(=O)O, the Potency [2] was “inactive” and the outcome [1] was “inactive”.
For COc1cc2c(cc1OC)CC(=O)N(CCCN(C)C[C@H]1Cc3cc(OC)c(OC)cc31)CC2, the outcome [1] was “inactive”.
With O=C1C(CCC(O)c2ccc(F)cc2)C(c2ccc(O)cc2)N1c1ccc(F)cc1 (stereo not given) the outcome [1] was “inactive”.
With CCC[C@H](N[C@@H](C)C(=O)N1[C@@H]2CCCC[C@H]2C[C@H]1C(=O)O)C(=O)OCC the outcome [1] was “inactive”.
For C[C@@H]1C[C@H]2[C@@H]3CCC4=CC(=O)C=C[C@]4(C)[C@@]3(F)[C@@H](O)C[C@]2(C)[C@@]1(O)C(=O)CO, the outcome [3] was “inactive”, the outcome [4] was “inactive” and the max response [5] was 10.8% and 0.324%. For the same compound, the outcome [6] was “inactive”, the outcome [7] was “inactive” and the max response [8] was 18.8% and -5.96%. The max response [9] was -0.0279% (inactive) and -1.12% (inactive), the activity change % (negative = inhibition) [10] was 1.08% (inactive) and 5.56% (inactive) and the Potency [2] was “inactive”.
In the case of CCNC(=O)[C@H]1O[C@@H](n2cnc3c(N)nc(NCCc4ccc(CCC(=O)O)cc4)nc32)[C@H](O)[C@H]1O, the Potency [2] was “inactive”.
In the case of COc1c(C)c2c(c(O)c1CC=C(C)CCC(=O)OCCN1CCOCC1)C(=O)OC2, the Potency [2] was “inactive” and the outcome [1] was “inactive”.
With CC[C@]1(O)C[C@H]2CN(CCC3=c4ccccc4=N[C]3[C@@](C(=O)OC)(c3cc4c(cc3OC)N(C)[C@H]3[C@@](O)(C(N)=O)[C@H](O)[C@]5(CC)C=CCN6CC[C@]43[C@@H]65)C2)C1 the outcome [1] was “inactive”.
With Clc1ccc(COC(Cn2ccnc2)c2ccc(Cl)cc2Cl)c(Cl)c1 (stereo not given) the Potency [2] was 4.47 µM (active) and the outcome [1] was “inactive”.
For C=C1c2cccc(O)c2C(O)=C2C(=O)[C@@]3(O)C(O)=C(C(N)=O)C(=O)[C@@H](N(C)C)[C@@H]3[C@@H](O)[C@H]12, the outcome [1] was “inactive”.
With Fc1ccc(C(c2ccc(F)cc2)N2CCN(CC=Cc3ccccc3)CC2)cc1 the outcome [1] was “inactive”.
With CC[C@@H]([C@H](C)O)n1ncn(-c2ccc(N3CCN(c4ccc(OCC5CO[C@@](Cn6cncn6)(c6ccc(F)cc6F)C5)cc4)CC3)cc2)c1=O (stereo not given in full) the outcome [1] was “inactive”.
For COc1ccc(-c2nc3ccc(C4=NNC(=O)CC4C)cc3[nH]2)cc1 (stereo not given), the Potency [2] was “inactive”.
In the case of CC(C)CN(C[C@@H](O)[C@H](Cc1ccccc1)NC(=O)O[C@H]1CO[C@H]2OCC[C@H]21)S(=O)(=O)c1ccc(N)cc1, the outcome [1] was “inactive”.
For CCCCCCCCCCCCCCCC(=O)O[C@H]1[C@@H](O)[C@@H](O)[C@@H]([C@H](NC(=O)[C@@H]2C[C@@H](CCC)CN2C)[C@H](C)Cl)O[C@@H]1SC, the outcome [1] was “inactive”.
In the case of CS(=O)(=O)c1ccc(C2=C(c3ccccc3)C(=O)OC2)cc1, the Potency [2] was “inactive” and the outcome [1] was “inactive”.
In the case of C[C@@H](O[C@H]1OCCN(Cc2n[nH]c(=O)[nH]2)[C@@H]1c1ccc(F)cc1)c1cc(C(F)(F)F)cc(C(F)(F)F)c1, the outcome [1] was “inactive”.
In the case of CCC(=O)OCC(=O)[C@@]1(OC(=O)CC)[C@@H](C)C[C@@H]2[C@H]3CCC4=CC(=O)C=C[C@]4(C)[C@@]3(F)[C@@H](O)C[C@@]21C, the outcome [1] was “inactive”.
For CN1CCN2c3ncccc3Cc3ccccc3C2C1 (stereo not given), the Potency [2] was “inactive” and the outcome [1] was “inactive”.
For N#CC(c1ccc(Cl)cc1)c1c(Cl)cc(-n2ncc(=O)[nH]c2=O)cc1Cl (stereo not given), the Potency [2] was “inactive”.
With NS(=O)(=O)c1cc(Cl)c(Cl)c(S(N)(=O)=O)c1 the Potency [2] was “inactive” and the outcome [1] was “inactive”.
With NCC1CCC(C(=O)O)CC1 (stereo not given) the Potency [2] was “inactive” and the outcome [1] was “inactive”.
